Results: PubChem BioAssay (NCI)
Compounds without any hit were thinned out: in the full panel of roughly 83,000, 20% have a hit.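 96-well plates, one dose, 48 hours. Percent growth reported; active if below 10.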 The source made the active and inactive calls.

Assays:
Test in all cases: NCI-60 one-dose screen, 48 h (100 = growth as untreated, 0 = no growth, -100 = all killed)
Details in all cases: 10 µM unless noted
SR leukemia = test system: SR leukemia
RPMI-8226 leukemia = test system: RPMI-8226 leukemia
OVCAR-8 ovarian = test system: OVCAR-8 ovarian
OVCAR-5 ovarian = test system: OVCAR-5 ovarian
OVCAR-4 ovarian = test system: OVCAR-4 ovarian
SK-OV-3 ovarian = test system: SK-OV-3 ovarian
IGROV1 ovarian = test system: IGROV1 ovarian
HS 578T breast = test system: HS 578T breast
NCI/ADR-RES ovarian = test system: NCI/ADR-RES ovarian
OVCAR-3 ovarian = test system: OVCAR-3 ovarian

Measured: growth

Cc1cc(C)cc(C(=O)Nc2cccc(C#Cc3cccc4[nH]nc(N)c34)c2)c1
active: SR leukemia 4.43%
inactive: RPMI-8226 leukemia 47.4% | OVCAR-8 ovarian 53.3% | OVCAR-5 ovarian 73.9% | OVCAR-4 ovarian 80.7% | SK-OV-3 ovarian 95.7% | IGROV1 ovarian 64.6% | HS 578T breast 75.7% | NCI/ADR-RES ovarian 59.8%

N#C/C(=C\c1ccc(-c2ccc(Cl)cc2Cl)o1)c1ccc(F)cc1
inactive: SR leukemia 90.5% | RPMI-8226 leukemia 85% | OVCAR-8 ovarian 93.8% | OVCAR-5 ovarian 92.2% | OVCAR-4 ovarian 80.4% | SK-OV-3 ovarian 81.9% | IGROV1 ovarian 86.5% | NCI/ADR-RES ovarian 93.7%

CC(=O)c1cc(C(=O)N2c3ccccc3Sc3ccccc32)n2ccc3ccccc3c12
inactive: SR leukemia 16.6% | RPMI-8226 leukemia 50.3% | OVCAR-8 ovarian 32.7% | OVCAR-5 ovarian 69.7% | OVCAR-4 ovarian 73.6% | SK-OV-3 ovarian 48.7% | IGROV1 ovarian 49.9% | HS 578T breast 16% | NCI/ADR-RES ovarian 13.4%

COc1cc(/C=C2\C(=O)Nc3ccccc32)ccc1OCc1ccc(F)cc1
inactive: SR leukemia 90.1% | RPMI-8226 leukemia 107% | OVCAR-8 ovarian 102% | OVCAR-5 ovarian 107% | OVCAR-4 ovarian 103% | SK-OV-3 ovarian 114% | IGROV1 ovarian 101% | NCI/ADR-RES ovarian 102%

COC(=O)c1[nH]nc2c1C1(C(=O)c3cccc4cccc1c34)C(C#N)=C(N)O2 (stereo not drawn)
inactive: SR leukemia 115% | RPMI-8226 leukemia 104% | OVCAR-8 ovarian 92% | OVCAR-5 ovarian 101% | OVCAR-4 ovarian 97.5% | SK-OV-3 ovarian 85.3% | IGROV1 ovarian 95.5% | HS 578T breast 86.8% | NCI/ADR-RES ovarian 106%

CC(C)(C)c1ccc(-c2nnc(-c3nc4ccccc4nc3Cl)o2)cc1
inactive: SR leukemia 91.3% | RPMI-8226 leukemia 65.9% | OVCAR-8 ovarian 84.2% | OVCAR-5 ovarian 99.1% | OVCAR-4 ovarian 82.2% | SK-OV-3 ovarian 95.9% | IGROV1 ovarian 72.5% | NCI/ADR-RES ovarian 82.5%

CC[C@H](CO)Nc1ccc2ncc(C#Cc3cncc(C(=O)Nc4ccc(CN5CCN(C)CC5)c(C(F)(F)F)c4)c3)n2n1
active: SR leukemia -42.9% | RPMI-8226 leukemia -44.8% | OVCAR-8 ovarian -58.1% | OVCAR-5 ovarian -38.1% | OVCAR-4 ovarian -47.7% | SK-OV-3 ovarian -45.6% | IGROV1 ovarian -33.1% | HS 578T breast -43.9%
inactive: NCI/ADR-RES ovarian 54.3%

CCNC(=O)N1CCc2cc(OC)c(OCCc3ccc(OC)cc3)cc2C1c1ccc(Cl)cc1C (stereo not drawn)
inactive: RPMI-8226 leukemia 20% | OVCAR-8 ovarian 27.3% | OVCAR-5 ovarian 32.9% | OVCAR-4 ovarian 51.7% | SK-OV-3 ovarian 54.9% | IGROV1 ovarian 23.4% | NCI/ADR-RES ovarian 13.5%
active: SR leukemia 6.29% | HS 578T breast 1.75%

COc1cccc2c1CN(C(=O)c1ccc(O)c(C(=O)N3Cc4ccc(OCCC[P+](c5ccccc5)(c5ccccc5)c5ccccc5)cc4C3)c1)C2
inactive: SR leukemia 35.3% | RPMI-8226 leukemia 26.2% | OVCAR-8 ovarian 79.5% | OVCAR-5 ovarian 123% | OVCAR-4 ovarian 84% | SK-OV-3 ovarian 112% | IGROV1 ovarian 43.9% | HS 578T breast 49.5% | NCI/ADR-RES ovarian 103%

COc1ccc(/C=C/C(=O)c2cccc(NC(=O)CSc3nc4ccccc4c(=O)n3-c3ccccc3)c2)cc1OC
inactive: SR leukemia 73% | RPMI-8226 leukemia 67.9% | OVCAR-8 ovarian 102% | OVCAR-5 ovarian 111% | OVCAR-4 ovarian 98.8% | SK-OV-3 ovarian 120% | IGROV1 ovarian 105% | HS 578T breast 100% | NCI/ADR-RES ovarian 105%

CCOC(=O)c1c(Nc2ccccc2)nn2c(-c3cccs3)ccnc12
inactive: SR leukemia 63.5% | RPMI-8226 leukemia 66.2% | OVCAR-8 ovarian 92.2% | OVCAR-5 ovarian 90.3% | OVCAR-4 ovarian 91.7% | SK-OV-3 ovarian 83.2% | IGROV1 ovarian 91.3% | NCI/ADR-RES ovarian 87.4%

NS(=O)(=O)c1ccc(-n2cc(-c3cccc(NC(=O)c4ccc(N5CCOCC5)c(C(F)(F)F)c4)c3)nn2)cc1
inactive: RPMI-8226 leukemia 10.2% | OVCAR-8 ovarian 42.7% | OVCAR-5 ovarian 67.8% | OVCAR-4 ovarian 15% | SK-OV-3 ovarian 69.9% | IGROV1 ovarian 40.3% | HS 578T breast 48.9% | NCI/ADR-RES ovarian 82.4%
active: SR leukemia 4.3%

COc1ccc(OC)c(-c2nc(SCC(=O)c3ccc(Br)cc3)nc(Nc3ccc(S(N)(=O)=O)cc3)c2C#N)c1
inactive: SR leukemia 13.9% | RPMI-8226 leukemia 51.2% | OVCAR-8 ovarian 62.8% | OVCAR-5 ovarian 73.3% | OVCAR-4 ovarian 57.3% | SK-OV-3 ovarian 79.9% | IGROV1 ovarian 54.7% | HS 578T breast 13.4% | NCI/ADR-RES ovarian 74.4%

CCOc1ccc(C(=O)Nc2ncc(Cc3ccc(F)cc3)s2)cc1
inactive: SR leukemia 19.6% | RPMI-8226 leukemia 25.5% | OVCAR-8 ovarian 22.1% | OVCAR-5 ovarian 34.1% | OVCAR-4 ovarian 54.1% | SK-OV-3 ovarian 36.2% | IGROV1 ovarian 40% | NCI/ADR-RES ovarian 18.2%

CN(C)CCN(C)c1ccc2ncc(C#Cc3cncc(C(=O)Nc4ccc(CN5CCN(C)CC5)c(C(F)(F)F)c4)c3)n2n1
active: SR leukemia -17.4% | RPMI-8226 leukemia -33.9% | OVCAR-4 ovarian -0.365%
inactive: OVCAR-8 ovarian 63.6% | OVCAR-5 ovarian 91.5% | SK-OV-3 ovarian 118% | IGROV1 ovarian 45.5% | HS 578T breast 59.9% | NCI/ADR-RES ovarian 37.1%

CNC(=O)c1cc(Oc2ccc3nc(NC(=O)c4cc(N5CCOCC5)cc(C(F)(F)F)c4)sc3c2)ccn1
inactive: SR leukemia 27.1% | RPMI-8226 leukemia 51.6% | OVCAR-8 ovarian 65.5% | OVCAR-5 ovarian 97.1% | OVCAR-4 ovarian 64.8% | SK-OV-3 ovarian 97.9% | IGROV1 ovarian 99.6% | HS 578T breast 79.2% | NCI/ADR-RES ovarian 80.2%

CNC(=O)c1cc(Oc2ccc3nc(NC(=O)c4cccc(OC(F)(F)F)c4)sc3c2)ccn1
inactive: SR leukemia 58.3% | RPMI-8226 leukemia 71.7% | OVCAR-8 ovarian 81.7% | OVCAR-5 ovarian 95.3% | OVCAR-4 ovarian 56.5% | SK-OV-3 ovarian 88.4% | IGROV1 ovarian 90.3% | HS 578T breast 69.6% | NCI/ADR-RES ovarian 67.3%

CCOc1cccc(-c2nc3sccn3c2-c2ccnc(S(C)(=O)=O)n2)c1
inactive: SR leukemia 68.2% | RPMI-8226 leukemia 97.1% | OVCAR-8 ovarian 102% | OVCAR-5 ovarian 106% | OVCAR-4 ovarian 87% | SK-OV-3 ovarian 112% | IGROV1 ovarian 94.2% | HS 578T breast 102% | NCI/ADR-RES ovarian 103%

O=C(NCCn1ccnc1)c1ccc(-c2nc3ccc4[nH]ncc4c3c3c2CCCC3)cc1
inactive: RPMI-8226 leukemia 77.6% | OVCAR-8 ovarian 77.2% | OVCAR-5 ovarian 93.9% | OVCAR-4 ovarian 66.3% | SK-OV-3 ovarian 63.1% | IGROV1 ovarian 62.8% | NCI/ADR-RES ovarian 102%
active: SR leukemia 2.67%

O=C(CSc1nc2ccccc2c(=O)n1-c1ccccc1)Nc1cccc(C(=O)/C=C/c2ccccc2Cl)c1
inactive: SR leukemia 89.2% | RPMI-8226 leukemia 68.5% | OVCAR-8 ovarian 99.5% | OVCAR-5 ovarian 108% | OVCAR-4 ovarian 102% | SK-OV-3 ovarian 115% | IGROV1 ovarian 107% | NCI/ADR-RES ovarian 104%

O=C1C(c2ccccc2)=C(N2CCc3ccccc32)OC1(Cl)Cl
inactive: SR leukemia 17.5% | OVCAR-8 ovarian 74.3% | OVCAR-5 ovarian 82% | OVCAR-4 ovarian 59.9% | SK-OV-3 ovarian 112% | IGROV1 ovarian 43.5% | HS 578T breast 66.3% | NCI/ADR-RES ovarian 86.7%
active: RPMI-8226 leukemia 8.06%

Cc1ccc(NC(=O)N[C@@H](Cc2cc(F)cc(F)c2)C(=O)NC2C(=O)N3C[C@H](O)C[C@H]3C(=O)N3CCCC[C@H]3C(=O)N[C@@H](CO)C(=O)N3C[C@H](C)C[C@H]3C(=O)O[C@H]2C)c(F)c1 (stereo partly drawn)
inactive: SR leukemia 40.6% | RPMI-8226 leukemia 17.6% | OVCAR-8 ovarian 44.1% | OVCAR-5 ovarian 43.8% | OVCAR-4 ovarian 29.8% | SK-OV-3 ovarian 33.7% | IGROV1 ovarian 60.6% | HS 578T breast 40.1% | NCI/ADR-RES ovarian 107%

CCc1cccc2c3c(sc12)C(c1ccc(OC)cc1)C(C#N)=C(/N=C/c1ccc(Cl)cc1)O3 (stereo not drawn)
active: SR leukemia 1.27% | NCI/ADR-RES ovarian 0.0091%
inactive: RPMI-8226 leukemia 10.9% | OVCAR-8 ovarian 21.8% | OVCAR-5 ovarian 45.7% | OVCAR-4 ovarian 73.9% | SK-OV-3 ovarian 40.4% | IGROV1 ovarian 42.6%

N#Cc1cccc(CN2CCC3=C(C2)C(=O)N(Cc2ccc(Cl)cc2)C2=NCCCN23)c1
inactive: SR leukemia 27.6% | RPMI-8226 leukemia 18.7% | OVCAR-8 ovarian 21.5% | OVCAR-5 ovarian 38.7% | OVCAR-4 ovarian 20.8% | SK-OV-3 ovarian 35.9% | IGROV1 ovarian 48.2% | HS 578T breast 50.5% | NCI/ADR-RES ovarian 13.4%

Fc1ccc(-c2cc3nc(C(Cl)Cl)nc(-c4ccc(F)cc4)n3n2)cc1
active: SR leukemia 3.96% | RPMI-8226 leukemia 3.43% | OVCAR-5 ovarian -14.3% | OVCAR-4 ovarian -9.54% | SK-OV-3 ovarian -29.2% | OVCAR-3 ovarian -31.7% | HS 578T breast -1.86%
inactive: IGROV1 ovarian 31.4% | NCI/ADR-RES ovarian 19.4%

C=CCn1c(SCC(=O)Nc2ccc(C(=O)/C=C/c3cc(OC)c(OC)c(OC)c3)cc2)nnc1-c1c[nH]c2ccccc12
active: SR leukemia 1.35% | RPMI-8226 leukemia -35.2% | IGROV1 ovarian -26% | OVCAR-3 ovarian 6.15%
inactive: OVCAR-5 ovarian 32.1% | OVCAR-4 ovarian 59.4% | SK-OV-3 ovarian 75.3% | HS 578T breast 38.8% | NCI/ADR-RES ovarian 88.9%

C=CCn1c(-c2nc3ccc(C(=C(C#N)C#N)c4ccccc4)cc3[nH]2)cc2cc(Br)ccc21
inactive: SR leukemia 50.5% | RPMI-8226 leukemia 35.7% | OVCAR-5 ovarian 77.5% | OVCAR-4 ovarian 54.5% | SK-OV-3 ovarian 63.9% | IGROV1 ovarian 65.1% | OVCAR-3 ovarian 51.2% | HS 578T breast 64.4% | NCI/ADR-RES ovarian 54.2%

Cc1cc(C)n(C(=O)c2sc(=S)n(-c3ccccc3)c2N=Nc2c(N)n[nH]c2N)n1
inactive: SR leukemia 86.4% | RPMI-8226 leukemia 108% | OVCAR-5 ovarian 101% | OVCAR-4 ovarian 115% | SK-OV-3 ovarian 109% | IGROV1 ovarian 99.8% | OVCAR-3 ovarian 119% | HS 578T breast 113% | NCI/ADR-RES ovarian 115%

CCO/C=N/C1=C(C#N)C(c2ccc(OC)cc2)c2sc3c(CC)cccc3c2O1 (stereo not drawn)
active: OVCAR-3 ovarian -28.8%
inactive: SR leukemia 20.1% | RPMI-8226 leukemia 12.7% | OVCAR-5 ovarian 43.5% | OVCAR-4 ovarian 65% | SK-OV-3 ovarian 66.6% | IGROV1 ovarian 38.4% | HS 578T breast 18.2% | NCI/ADR-RES ovarian 10.3%
